Drawing on PubChem BioAssay (NCI), this text covers growth for ten compounds.

About 83,000 compounds went through this panel and 20% of them were active in at least one assay; those are over-represented in the sample as a whole.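 Percent growth is the endpoint: 0 to 100 indicates growth inhibition (40 means 60% inhibition), 0 means no net growth, and negative values indicate cell death.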 Values without a mark were called inactive. The source made the active and inactive calls. The calls were made as follows: active = growth percent below 10; inactive = the rest.

Test systems include SK-MEL-2 melanoma; EKVX NSCLC; SN12C renal; UO-31 renal; TK-10 renal; ACHN renal; CAKI-1 renal; A498 renal; CCRF-CEM leukemia; MOLT-4 leukemia; RPMI-8226 leukemia; OVCAR-8 ovarian; OVCAR-5 ovarian; OVCAR-4 ovarian; SK-OV-3 ovarian; IGROV1 ovarian; OVCAR-3 ovarian; HS 578T breast; NCI/ADR-RES ovarian.
Experiment in all cases: NCI-60 one-dose screen, 48 h (100 = growth as untreated, 0 = no growth, -100 = all killed)
What all share (settings): 10 µM unless noted

Take `CCOC(=O)Cn1c(=O)c2c(c3ccccc3n2C)n2nnc(-c3ccccc3)c12`: the growth in the assay with SK-MEL-2 melanoma was 98.3%; in the assay on EKVX NSCLC, 95.1%; in the assay with SN12C renal it was 118%; with UO-31 renal it was 74.9%; in the assay on TK-10 renal it was 120%; with ACHN renal, 97.3%. Besides, the growth is 96.8% with CAKI-1 renal; 127% with A498 renal; 282% with CCRF-CEM leukemia; 92.8% with MOLT-4 leukemia; 136% in the assay with RPMI-8226 leukemia; 106% in the assay on OVCAR-8 ovarian. The growth is 70.9% with OVCAR-5 ovarian; 104% with OVCAR-4 ovarian; 103% in the assay with SK-OV-3 ovarian; 68.7% in the assay with IGROV1 ovarian; 109% in the assay with OVCAR-3 ovarian; 107% in the assay on HS 578T breast. Also, the growth in the assay on NCI/ADR-RES ovarian was 102%.
As to `COc1ccc2c(c1)/C(=C/c1sc(=S)n(Cc3ccco3)c1O)C=N2`, the growth is 27% with SK-MEL-2 melanoma; 60.2% with EKVX NSCLC; 32.7% with SN12C renal; 58.6% in the assay on UO-31 renal; 77.6% in the assay on TK-10 renal; 40.6% in the assay on ACHN renal. Moreover, the growth in the assay on CAKI-1 renal is 39.3%; with A498 renal, -9.18% (active); with CCRF-CEM leukemia, 18.3%; in the assay on MOLT-4 leukemia, 29.2%; in the assay on RPMI-8226 leukemia, 18.5%; with OVCAR-8 ovarian, 40.7%. The growth in the assay on OVCAR-5 ovarian is 76.8%; in the assay on OVCAR-4 ovarian it was 73.7%; with SK-OV-3 ovarian it was 68.6%; with IGROV1 ovarian, 47.8%; in the assay on OVCAR-3 ovarian it was 22.9%; with HS 578T breast, 20.4%. Also, in the assay on NCI/ADR-RES ovarian, the growth was 13.3%.
Turning to `O=C(O)C(c1ccccc1)N1C(=O)CSC1=S` (stereo not given), the growth in the assay with SK-MEL-2 melanoma is 102%; with EKVX NSCLC, 98%; in the assay with SN12C renal, 97%; in the assay with UO-31 renal, 94.3%; with TK-10 renal, 95.7%; with ACHN renal, 102%. Also, the growth was 89.3% in the assay with CAKI-1 renal; 83.9% in the assay on A498 renal; 105% with CCRF-CEM leukemia; 99.9% in the assay with MOLT-4 leukemia; 114% in the assay with RPMI-8226 leukemia; 101% in the assay on OVCAR-8 ovarian. The growth in the assay on OVCAR-5 ovarian is 101%; in the assay on OVCAR-4 ovarian it was 109%; with SK-OV-3 ovarian it was 101%; with IGROV1 ovarian it was 107%; in the assay on OVCAR-3 ovarian, 106%; with HS 578T breast, 100%. The growth in the assay on NCI/ADR-RES ovarian is 106%.
Consider `CCOC(=O)/C=C1\S/C(=N\Nc2ccc([N+](=O)[O-])cc2[N+](=O)[O-])N(Cc2ccccc2)C1=O`, for which the growth in the assay on SK-MEL-2 melanoma was 102%; in the assay with EKVX NSCLC, 86.4%; with SN12C renal it was 57.3%; in the assay with UO-31 renal it was 66.4%; in the assay with TK-10 renal, 115%; in the assay with ACHN renal, 84.3%. Further, the growth in the assay on CAKI-1 renal is 81.1%; with A498 renal, 70.4%; with CCRF-CEM leukemia, 39.6%; in the assay on MOLT-4 leukemia it was 67.5%; in the assay on RPMI-8226 leukemia, 7.78% (active); in the assay with OVCAR-8 ovarian, 73.4%. The growth in the assay on OVCAR-5 ovarian is 95%; with OVCAR-4 ovarian, 69.2%; with SK-OV-3 ovarian it was 104%; with IGROV1 ovarian it was 88.5%; in the assay on OVCAR-3 ovarian, 83.5%; with HS 578T breast it was 84.3%. In addition, in the assay on NCI/ADR-RES ovarian, the growth was 75.2%.
With `C#C[C@]1(O)CC[C@H]2[C@@H]3CC=C4c5sc(Nc6ccccc6)nc5CC[C@]4(C)[C@H]3CC[C@@]21C`, the growth with SK-MEL-2 melanoma was 16.7%; in the assay with EKVX NSCLC, 36.3%; with SN12C renal, 29.2%; with UO-31 renal, 13.5%; with TK-10 renal, 56.8%; in the assay on ACHN renal it was 20.1%. Further, the growth in the assay on CAKI-1 renal is 21.5%; with A498 renal, -37.1% (active); with CCRF-CEM leukemia it was 6.66% (active); in the assay on MOLT-4 leukemia, 7.73% (active); in the assay with RPMI-8226 leukemia, -32.1% (active); in the assay with OVCAR-8 ovarian, 33.8%. For the same compound, the growth is 52% in the assay with OVCAR-5 ovarian; 51.6% in the assay with OVCAR-4 ovarian; -35.3% (active) in the assay on SK-OV-3 ovarian; 46.7% with IGROV1 ovarian; 31.5% in the assay on OVCAR-3 ovarian; -19.9% (active) in the assay on HS 578T breast. In the assay on NCI/ADR-RES ovarian, the growth is 38.2%.
Regarding `COc1c(B(O)O)cc(C)cc1-c1nc2ccc3[nH]ncc3c2c2c1CCCC2`, the growth in the assay with SK-MEL-2 melanoma is 102%; in the assay on EKVX NSCLC, 54.2%; with SN12C renal it was 52%; in the assay on UO-31 renal, 23.5%; in the assay with TK-10 renal it was 19.7%; with ACHN renal it was 57%. Besides, the growth in the assay on CAKI-1 renal was -31.8% (active); in the assay on A498 renal it was 49.2%; with CCRF-CEM leukemia, 35.1%; in the assay on MOLT-4 leukemia it was 19.7%; in the assay on RPMI-8226 leukemia, 35.6%; with OVCAR-8 ovarian, 53.3%. Also, the growth in the assay on OVCAR-5 ovarian is 89.3%; with OVCAR-4 ovarian, 102%; with SK-OV-3 ovarian it was 63.5%; in the assay with IGROV1 ovarian, 60.8%; in the assay on OVCAR-3 ovarian, 102%; with HS 578T breast, 18.2%. The growth in the assay with NCI/ADR-RES ovarian is 55.7%.
As for `COc1ccc(/C=C/c2c(C(=O)/C=C/c3ccc(C(F)(F)F)cc3)c(C)nc3ccccc23)cc1`, the growth in the assay on SK-MEL-2 melanoma was -12.1% (active); in the assay with EKVX NSCLC, -18.7% (active); with SN12C renal it was -42.9% (active); in the assay with UO-31 renal, -87.7% (active); with TK-10 renal it was -14% (active); with ACHN renal, -94.3% (active). The growth in the assay with CAKI-1 renal is -38% (active); in the assay with A498 renal, -66.3% (active); in the assay on CCRF-CEM leukemia, 7.64% (active); with MOLT-4 leukemia, 6.21% (active); with RPMI-8226 leukemia, -25.7% (active); in the assay with OVCAR-8 ovarian it was 9.68% (active). Besides, the growth in the assay on OVCAR-5 ovarian is -33.6% (active); in the assay on OVCAR-4 ovarian, -6.41% (active); with SK-OV-3 ovarian, 27.3%; in the assay with IGROV1 ovarian, -57.2% (active); in the assay with OVCAR-3 ovarian, -71% (active); in the assay on HS 578T breast, 1.9% (active). The growth in the assay on NCI/ADR-RES ovarian was 2.01% (active).
In the case of `COc1cc(C(=O)/C=C/c2c(Cl)nc3sccn23)cc(OC)c1OC`, the growth in the assay on SK-MEL-2 melanoma was 86.1%; in the assay with EKVX NSCLC, 90.7%; with SN12C renal it was 66.3%; with UO-31 renal, 60.4%; with TK-10 renal it was 106%; in the assay with ACHN renal, 86.4%. In addition, the growth in the assay with CAKI-1 renal is 84.9%; with A498 renal it was 88%; with CCRF-CEM leukemia it was 48.7%; with MOLT-4 leukemia, 74%; in the assay on RPMI-8226 leukemia, 40.8%; in the assay with OVCAR-8 ovarian, 85.9%. The growth in the assay with OVCAR-5 ovarian is 92.6%; with OVCAR-4 ovarian, 90.6%; in the assay with SK-OV-3 ovarian, 83.3%; with IGROV1 ovarian, 79.8%; in the assay on OVCAR-3 ovarian, 64.5%; with HS 578T breast it was 61%. Besides, in the assay on NCI/ADR-RES ovarian, the growth is 81.4%.
For the compound `Nc1nc(Cl)cc(=O)n1Cc1ccccc1`, the growth was 105% in the assay on SK-MEL-2 melanoma; 94.1% in the assay on EKVX NSCLC; 90.9% with SN12C renal; 82.9% with UO-31 renal; 92.7% in the assay on TK-10 renal; 107% in the assay on ACHN renal. The growth in the assay on CAKI-1 renal is 85.3%; with A498 renal, 99.4%; with CCRF-CEM leukemia, 98.7%; with MOLT-4 leukemia, 86.8%; in the assay with RPMI-8226 leukemia it was 100%; in the assay with OVCAR-8 ovarian, 92.1%. Also, the growth with OVCAR-5 ovarian is 91%; with OVCAR-4 ovarian, 97.1%; in the assay with SK-OV-3 ovarian it was 103%; with IGROV1 ovarian, 115%; with OVCAR-3 ovarian, 103%; in the assay with HS 578T breast, 135%. Further, in the assay with NCI/ADR-RES ovarian, the growth was 91.9%.
`COc1ccc(-c2cc(-c3cc(OC)c(OC)c(OC)c3)nc(N3CCOCC3)c2C#N)cc1`: the growth with SK-MEL-2 melanoma was 76.1%; with EKVX NSCLC it was 64.9%; in the assay on SN12C renal, 81%; in the assay on UO-31 renal it was 63.7%; in the assay on TK-10 renal, 100%; in the assay on ACHN renal it was 68.3%. Also, the growth is -22.7% (active) in the assay with CAKI-1 renal; 76.7% in the assay with A498 renal; 89.9% in the assay on CCRF-CEM leukemia; 56.7% in the assay with MOLT-4 leukemia; 63.7% in the assay on RPMI-8226 leukemia; 78.9% with OVCAR-8 ovarian. In addition, the growth in the assay with OVCAR-5 ovarian is 78.4%; in the assay on OVCAR-4 ovarian it was 85.8%; in the assay with SK-OV-3 ovarian, 98.2%; in the assay on IGROV1 ovarian, 77.6%; with OVCAR-3 ovarian it was 82.9%; in the assay on HS 578T breast, 67.5%. In addition, the growth with NCI/ADR-RES ovarian is 29.9%.
